Reference: PubChem BioAssay AID624273 (Broad Institute, 2012)
Hit rate of the full screen: of about 1,000 compounds, about 230 (23%) were called active. Not shown: some 1% with an inconclusive outcome. No rule for the calls is given here. This is one part of the list. Entries with a potency or affinity are not part of this list.

Biological target: Long-chain-fatty-acid--AMP ligase FadD28 (Mycobacterium tuberculosis (strain ATCC 25618 / H37Rv)) (UniProt P9WQ59)
Experiment: inhibitors of FadD28 bisubstrate probe binding, dose response, biochemical, fluorescence polarization, cherry-pick (AID 624273)
Conditions: series mostly up to 50 µM; activity change, negative = inhibition: at the top concentration

Chain of Long-chain-fatty-acid--AMP ligase FadD28 (Mycobacterium tuberculosis (strain ATCC 25618 / H37Rv)) (P9WQ59 whole entry, looked up): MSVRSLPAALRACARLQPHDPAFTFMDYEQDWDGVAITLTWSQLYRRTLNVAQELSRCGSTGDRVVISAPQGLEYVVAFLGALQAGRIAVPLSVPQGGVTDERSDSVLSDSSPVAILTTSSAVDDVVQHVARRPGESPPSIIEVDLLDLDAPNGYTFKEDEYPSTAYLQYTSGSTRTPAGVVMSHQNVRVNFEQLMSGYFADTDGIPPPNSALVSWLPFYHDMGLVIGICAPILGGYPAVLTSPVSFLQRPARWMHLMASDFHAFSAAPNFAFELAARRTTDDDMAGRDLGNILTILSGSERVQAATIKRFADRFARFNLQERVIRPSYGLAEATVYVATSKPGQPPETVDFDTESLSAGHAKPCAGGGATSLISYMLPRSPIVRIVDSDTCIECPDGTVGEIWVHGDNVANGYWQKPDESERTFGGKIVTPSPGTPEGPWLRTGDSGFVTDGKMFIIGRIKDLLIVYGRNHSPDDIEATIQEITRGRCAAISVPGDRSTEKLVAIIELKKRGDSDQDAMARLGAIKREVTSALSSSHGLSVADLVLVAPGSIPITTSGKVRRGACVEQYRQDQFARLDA

SMILES	activity change, negative = inhibition
CC(C)NC(=O)N1CCC(n2nccc2NC(=O)CCOc2ccccc2)CC1	-2.33% (inactive)
O=C1NC(=S)S/C1=C\c1cc2ccccc2nc1N1CCCCC1	-17% (inactive)
COc1ccc(/C=C2/C(=O)N(Cc3ccco3)C(=O)N(C(C)C)C2=O)cc1	-13.7% (inactive)
CC1CC(C)CN(CCCNC(=O)Cn2cccc2C(=O)c2ccccc2)C1 (stereo not given)	-8.05% (inactive)
CC(=O)c1ccc(C(=O)N2CCCC(Nc3ccccc3)C2)s1 (stereo not given)	-0.111% (inactive)
O=C(c1ccc2nc(Cc3cccc(Cl)c3)oc2c1)N1CCC(O)CC1	-9.52% (inactive)
CCOC(=O)Nc1cc(N)ncn1	-3.17% (inactive)
COc1ccc(CCNC(=O)C(=O)NCCCN2CCOCC2)cc1	-10.2% (inactive)
CCN(CC)c1ccc(/C=c2\sc3nnc(-c4ccccc4Cl)n3c2=O)cc1	-17.7% (inactive)
Cc1ccc(S(=O)(=O)N2CCC(NC(=O)c3cccc(F)c3)CC2)cc1	-2.21% (inactive)
CCC1(C)Cc2ccccc2-c2nc(NCCO)[nH]c(=O)c21 (stereo not given)	-2.68% (inactive)
COCC(=O)/C=C1\Sc2ccccc2N1C	-3.4% (inactive)
O=Cc1ccc(C(=O)OCC(=O)NC(=O)Nc2ccccc2F)cc1	-11% (inactive)
COc1cccc(-c2nc3ccc(C(=O)NC(C)Cc4cccnc4)cc3o2)c1 (stereo not given)	5.79% (inactive)
Cc1ccc(OCC(=O)Nc2ccncc2)cc1	-4.8% (inactive)
Cc1ccc2nc(SCC(=O)Nc3ccc(C(N)=O)cc3)[nH]c2c1	0.456% (inactive)
O=S(=O)(c1ccc(N2CCC(c3ccc(Cl)cc3)=N2)cc1)N(CCO)CCO	-2.48% (inactive)
Cc1noc(NS(=O)(=O)c2ccc(NC(=O)/C=C/c3ccc(Br)cc3)cc2)c1C	-3.32% (inactive)
NC(N)=NS(=O)(=O)c1ccc(NC(=S)NC(=O)/C=C/c2ccc(F)cc2)cc1	-1.73% (inactive)
CCOc1ccc(N(C(C)C(=O)Nc2cccnc2)S(C)(=O)=O)cc1 (stereo not given)	-21.2% (inactive)
COc1ccc(C2=NOC(C)(c3nnc(-c4ccccc4)o3)C2)cc1 (stereo not given)	-2.62% (inactive)
Cc1cc(-c2ccc(C)c(S(=O)(=O)Nc3ccc(S(N)(=O)=O)cc3)c2)on1	0.761% (inactive)
O=S(=O)(c1ccc(Nc2ccc(-c3ccc4c(c3)OCCO4)nn2)cc1)N1CCCC1	-17.2% (inactive)
Cc1ccccc1C(=O)OCCN(C)Cc1ccccc1	0.551% (inactive)
COC(=O)C1=C(C)N(CCc2c[nH]c3ccccc23)C(=O)C1	-5.77% (inactive)
CC(C)(C)c1ccc(OCCC(=O)Nc2cccc(S(=O)(=O)N3CCCC3)c2)cc1	-7.77% (inactive)
COC(=O)c1cn(NC(=O)c2ccc([N+](=O)[O-])c(C)c2)c(=O)c2ccccc12	-5.95% (inactive)

SMILES	activity change, negative = inhibition
N#CC(=C=[N-])C1=C(C#N)C(c2ccccc2F)C([n+]2ccccc2)C(O)(C2CC2)N1 (stereo not given)	-12.9% (inactive)
COc1ccccc1C/C(N)=N/OC(=O)c1cccs1	-8.84% (inactive)
COc1ccc(OC)c(NC(=O)CN2C(=O)C(C)N(c3ccc(C)cc3)C2=O)c1 (stereo not given)	0.484% (inactive)
Cc1ccc(S(=O)(=O)Nc2cccc3c2O[C@@H](CN(C)C(=O)Nc2ccc4c(c2)OCO4)[C@H](C)CN([C@@H](C)CO)C3=O)cc1	-2.6% (inactive)
CCCc1cc(=O)[nH]c(SCc2ccc(C#N)cc2)n1	-3.34% (inactive)
COc1ccccc1-c1cnc(C(O)c2cc(C)c(OC)c(C)c2)[nH]1 (stereo not given)	-4.76% (inactive)
O=C(NNC(=O)C1CC1)Nc1ccc(Cl)cc1	-0.529% (inactive)
O=C(NCCN1CCN(c2ccccc2F)CC1)c1cccn2c(=O)c3ccccc3nc12	-3.39% (inactive)
CCOc1ccc(OCCNC2CCCC2)cc1	-3.63% (inactive)
CC(C)(C)C1CCc2c(sc(NC(=O)C3CCCO3)c2C(N)=O)C1 (stereo not given)	-2.01% (inactive)
O=C(O)Cn1c(CCS(=O)(=O)c2ccc(Br)cc2)nc2ccccc21	-2.94% (inactive)
COc1ccc(-c2cc(C(F)(F)F)c3c(=O)n(-c4ccccc4)[nH]c3n2)cc1	-16.9% (inactive)
O=C(CSc1ccc(Cl)cc1)NC1=NN(c2ccccc2)C(=O)C1	-7.19% (inactive)
C[C@@H]1CN([C@H](C)CO)C(=O)c2cc(NC(=O)Nc3ccc(C(F)(F)F)cc3)ccc2O[C@H]1CN(C)S(=O)(=O)c1ccccc1	-3.14% (inactive)
N#CCCN(CCC#N)C(=O)C1c2ccccc2Oc2ccccc21	-14.3% (inactive)
CCCCCCn1cc(C(=O)O)c(=O)c2cc(F)c(N3CCN(C)CC3)cc21	-6.74% (inactive)
O=C(NNC(=O)C1CC=CCC1)c1ccccc1Cl (stereo not given)	-7.49% (inactive)
COc1ccc(CCNC(=O)CSc2nc3[nH]ncc3c(=O)n2-c2ccc(Cl)cc2Cl)cc1OC	6.51% (inactive)
O=C(CSc1nnc(CNc2ccc(Cl)cc2)o1)Nc1nc2c(s1)CCCC2	-4.67% (inactive)
COCC(C)N=Cc1c(O)[nH]c2ccccc12 (stereo not given)	-3.22% (inactive)
CC1=C(C(=O)OCCCBr)C(c2ccc3c(c2)OCO3)NC(=O)N1 (stereo not given)	7.23% (inactive)
CN1CC(C(=O)c2ccc(Cl)cc2)C(c2ccc(N(C)C)cc2)C1 (stereo not given)	-12.5% (inactive)
CC(=O)Oc1ccc(-c2nc(-c3cccnc3)no2)cc1	-0.647% (inactive)
COc1ncnc(-c2ccccc2)c1-c1ccccc1	-5.28% (inactive)
COCC(=O)Nc1ccc(Br)cc1C	-4.66% (inactive)
COc1ccc(C(=O)Nc2ccncc2)cc1OC	-2.23% (inactive)
O=C(CN1C(=O)/C(=C/c2ccco2)SC1=S)NC1CCS(=O)(=O)C1 (stereo not given)	-10.4% (inactive)

SMILES	activity change, negative = inhibition
COc1ccc(/C=C2\SC(=O)N(CC(=O)Nc3ccccc3O)C2=O)cc1OC	-6.42% (inactive)
COc1cc(/C=N/n2c(COc3ccccc3)n[nH]c2=S)cc(OC)c1OC(C)=O	-3.5% (inactive)
O=C(NCCS(=O)(=O)N1CCN(c2cccc(Cl)c2)CC1)c1cc(=O)c2ccccc2o1	1.84% (inactive)
COc1cc2cc(C(N)=O)c(N)nc2cc1OC	-1.59% (inactive)
Cc1nc(-c2cccs2)ccc1C(=O)O	-6.58% (inactive)
COCCCNC(=S)N/N=C/c1cccc(OC)c1O	-6.99% (inactive)
O=[N+]([O-])c1cccc(/C=N/n2c(C3CCCCC3)n[nH]c2=S)c1	-19.2% (inactive)
CC1CCN(S(=O)(=O)c2ccc(C(=O)Nc3nnc(C4=COCCO4)o3)cc2)CC1	6.34% (inactive)
O=C(COC(=O)c1cccc(S(=O)(=O)N2CCCC2)c1)Nc1cccc(Br)c1	-1.15% (inactive)
CCN(CC)S(=O)(=O)c1ccc(NC(=O)COC(=O)c2ccc(Br)o2)cc1	-9.9% (inactive)
O=C(CSc1nnnn1-c1ccccc1)Nc1nsc(-c2ccc(Cl)cc2)n1	1.71% (inactive)
Cc1cc(S(=O)(=O)N(Cc2cccs2)Cc2ccccc2F)ccc1-n1cnnn1	-3.2% (inactive)
CCNS(=O)(=O)c1cc(OC)c(Cl)cc1OC	-4.8% (inactive)
O=C(Nc1nc(COc2ccccc2)cs1)c1ccccc1F	-18.3% (inactive)
COc1ccc(CNC(=O)CN(Cc2ccc(OC)cc2)C(=O)CCC(=O)Nc2nccs2)cc1	0.987% (inactive)
COc1cc(Cl)ccc1NC(=O)COc1ccccc1C(=O)N1CCN(c2ccc(O)cc2)CC1	-2.05% (inactive)
CCCN1C(=O)c2ccccc2NC1c1ccc(Cl)cc1 (stereo not given)	-1.06% (inactive)
CC(=O)c1cccc(NC(=O)CN(c2cccc(F)c2)S(C)(=O)=O)c1	3.17% (inactive)
COc1ccc(CNC(=O)COc2ccc(OC)cc2)cc1	-4.06% (inactive)
COc1cccc(CNC(=O)CN(C)S(=O)(=O)c2cnc[nH]2)c1	-2.62% (inactive)
COc1cccc(-c2cc(C(=O)Nc3ccncc3)c3ccccc3n2)c1	4.9% (inactive)
COc1cnc(-c2cccc(C(F)(F)F)c2)c(NC(=O)c2cc3ccccc3s2)n1	-0.128% (inactive)
CCOc1ccc(N=Nc2c(C)[nH]n(-c3ccccc3)c2=O)cc1	-5.21% (inactive)
O/N=C1\CC/C(=N\O)c2nn(-c3ccccc3Cl)nc21	-1.62% (inactive)
O=C(CN1C(=O)NC2NC(=O)NC21)NC1CCCCC1 (stereo not given)	-5.35% (inactive)
Cc1ccc(C(=O)COC(=O)c2cccc(NC(=O)c3ccc([N+](=O)[O-])cc3[N+](=O)[O-])c2)cc1	-3.42% [at 16 µM] (inactive)
COc1ccc(C(=O)/C(C#N)=N/Nc2cccc([N+](=O)[O-])c2)cc1	-8.25% (inactive)

SMILES	activity change, negative = inhibition
N#Cc1c(-c2ccccc2)c(-c2ccccc2)nn(CC(=O)NNC(=O)Nc2ccc(Cl)c(Cl)c2)c1=O	-10.7% (inactive)
N/C(=N\OC(=O)COc1ccc2ccccc2c1)c1ccncc1	-14% (inactive)
COC(=O)c1c(-c2ccc(C)cc2)csc1NC(=O)C1CC=CCC1C(=O)O (stereo not given)	11.9% (inactive)
Cc1ccc([N+](=O)[O-])cc1N=Nc1c(-c2ccc([N+](=O)[O-])cc2)[nH]n(C(N)=S)c1=O	0.54% (inactive)
CCc1noc(C)c1C(=O)Nc1cc(S(=O)(=O)N2CCOCC2)ccc1OC(C)C	-11.1% (inactive)
CCOC(=O)N1CCN(C2CC(=O)N(c3ccc(F)cc3)C2=O)CC1 (stereo not given)	-8.96% (inactive)
C[C@@H]1CN([C@H](C)CO)C(=O)c2cc(NC(=O)Nc3ccc(C(F)(F)F)cc3)ccc2O[C@H]1CN(C)S(=O)(=O)c1ccc(Cl)cc1	-1.46% (inactive)
Cc1cc(=O)oc2c(CN3CCN(CCO)CC3)c(O)ccc12	-6.12% (inactive)
O=C(NNC(=O)c1ccc([N+](=O)[O-])cc1)c1ccc(NS(=O)(=O)c2cccs2)cc1	-2.28% (inactive)
Cc1cccc(C(=O)NNS(=O)(=O)c2ccc(F)cc2)c1O	-20.4% (inactive)
COc1cc(NC(=O)COC(=O)CC2CC3CCC2C3)cc(OC)c1 (stereo not given)	-13.2% (inactive)
CCSc1ccccc1C(=O)Nc1cc(C)on1	-5.14% (inactive)
COc1cccc(C(=O)OCC(=O)NC(=O)NC2CCCC2)c1O	-9.96% (inactive)
COC(=O)c1cc(C(=O)OCC(=O)NC2CCCC2)cc([N+](=O)[O-])c1	-1.93% (inactive)
CC(=O)NC(CCS(C)(=O)=O)C(=O)N1CCc2ccccc21 (stereo not given)	-7.29% (inactive)
COc1cccc(OCc2cc(C(=O)N(C)CCOc3ccc(C)cc3)no2)c1	-4.38% (inactive)
CC(C)=NOc1cc(NC(=O)CCl)cc([N+](=O)[O-])c1	1.51% (inactive)
C/C(=N\NC(=O)COc1ccccc1)c1ccc(O)cc1	-3.89% (inactive)
Nc1nnnn1/N=C/c1cc(Cl)cc(Cl)c1O	-12.6% (inactive)
O=C(O)Cn1c2ccccc2c2n[nH]c(=S)nc21	-4.23% (inactive)
CCOC(=O)c1cc(NC(=O)c2ccc(Cl)cc2)c(=O)n2c1oc1ccc(Cl)cc12	-3.91% (inactive)
S=c1nc[nH]c2c1sc1nc(-c3ccccc3)c3c(c12)CCCC3	-9.92% (inactive)
Cc1ccc(C)c(NS(=O)(=O)c2ccc(NC(=O)CSc3ccc(Cl)cc3)cc2)c1	1.79% (inactive)
CCn1c(SCC(=O)Nc2ccc(N3CCOCC3)cc2)nnc1-c1ccncc1	-6.22% (inactive)
